# Reference: the supplement of paper PMC11172423
# Values without a mark were called inactive.
# How the values were obtained:
# [1] = tested on: Falciformispora senegalensis CBS197.79; test: growth relative to untreated control; higher = less inhibition, active = 20 or less
# Method in brief: (§1)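 Viability readout used either MTS (2 h, 490 nm) or resazurin (600 nm). Before this, hyphal fragments of M. mycetomatis MM55 or F. senegalensis CBS197.79 in colourless RPMI 1640 with L-glutamine and MOPS (68–72% transmission at 660 nm) had been exposed in 96-well plates to compound at 100 or 25 µM for 7 days at 37 °C. Growth denotes metabolic activity relative to the untreated growth control, with a medium-plus-dye blank subtracted from both.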
# [2] = tested on: Madurella mycetomatis MM55; test: as above
# Method in brief: as §1
SMILES,growth ([1]; 25 µM) [%],growth ([1]; 100 µM),growth ([2]; 25 µM),growth ([2]; 100 µM)
Cc1ccc(C(=O)Nc2ccc(CN3CCN(C)CC3)c(C(F)(F)F)c2)cc1C#Cc1cnc2cccnn12,20.7,-2.57% (active),16.4% (active),10.5% (active)
Oc1nc2ccccc2n1C1CCN(CCCC(c2ccc(F)cc2)c2ccc(F)cc2)CC1,101,100%,7.07% (active),64.9%
COc1ccc(-c2nc3c(NCc4ccccc4)nccc3[nH]2)c(OC)c1,63.7,26.6%,6.23% (active),7.79% (active)
CC(C)(C)NC(=O)N[C@H](C(=O)N1C[C@H]2[C@@H]([C@H]1C(=O)NC(CC1CCC1)C(=O)C(N)=O)C2(C)C)C(C)(C)C (some centres undefined),103,101%,103%,81.9%
O=C(c1ccc(Nc2nccc(-c3ccc(Cl)cc3)n2)cc1)N1CCS(=O)(=O)CC1,80.5,98.8%,76.8%,81.3%
CCCCc1nc(Cl)c(CO)n1Cc1ccc(-c2ccccc2-c2nn[nH]n2)cc1,105,105%,103%,88.8%
CC(C)(C)Nc1ncc2nc(Nc3cc(Cl)cc(C(F)(F)F)c3)n([C@H]3C[C@H](N)C3)c2n1,50.9,11.3% (active),7.82% (active),5.73% (active)
NC(=O)N1CCC(CC(=O)N2CCC([C@H]3c4ncc(Br)cc4CCc4cc(Cl)cc(Br)c43)CC2)CC1,105,101%,3.17% (active),11.2% (active)
CN1[C@H]2CC[C@H]1CC(OC(c1ccccc1)c1ccccc1)C2 (some centres undefined),103,103%,82.4%,84.3%
CCOC(=O)C1=C(CC)NC2=C(C(=O)CC(C)(C)C2)C1c1ccc(Br)cc1 (centres undefined),82.3,87%,106%,73.2%
Cc1c2c(n3c(nc4ccccc43)c1C#N)N(CCN(C)C)CC2,64.5,88.2%,101%,43.7%
O=C(Nc1ncccc1O)c1ccc(Cn2cccn2)cc1,87.3,86.4%,93.2%,123%
CCN(CC)CCNc1nc(Nc2cccc(OC)c2)c2cnn(-c3ccccc3)c2n1,76.3,17.5% (active),5.18% (active),4.88% (active)
CCC(CC)COC(=O)[C@H](C)NP(=O)(OC[C@H]1O[C@@](C#N)(c2ccc3c(N)ncnn23)[C@H](O)[C@@H]1O)Oc1ccccc1 (some centres undefined),109,96.3%,95.1%,85.7%
CCN(CC)CCNC(=O)c1ccc(NC(=O)c2cc3c(C)nn(-c4ccc(Cl)cc4)c3s2)cc1,58.4,61.2%,59.2%,108%
CCOC(=O)c1c(CSc2ccccc2)n(C)c2cc(Br)c(O)c(CN(C)C)c12,103,97.8%,98.5%,75.4%
N#Cc1ccc(C/C(=N/NC(=O)Nc2ccc(OC(F)(F)F)cc2)c2cccc(C(F)(F)F)c2)cc1,97,96.1%,98.2%,91.3%
Cc1cccc(-c2noc(-c3ccccc3)n2)c1,86.3,99.4%,90.6%,68.5%
Nc1nc(C2CC2)cn1CC(O)c1ccc(Cl)cc1Cl (centres undefined),86,73.7%,83.6%,83.2%
CC(C)Nc1ncc2nc(Nc3cc(F)cc(Cl)c3)n(C3CCNCC3)c2n1,101,99.6%,91.1%,94.2%
COC(=O)N[C@H](C(=O)N[C@@H](Cc1ccccc1)[C@@H](O)CN(Cc1ccc(-c2ccccn2)cc1)NC(=O)[C@@H](NC(=O)OC)C(C)(C)C)C(C)(C)C,114,108%,88.9%,105%
